Test results taken from PubChem BioAssay (NCI).
Where “and” joins values, the source holds several entries; their conditions need not be identical. Equal values may be shown once. Compounds without any hit were thinned out: in the full panel of roughly 83,000, 20% have a hit.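 Cell lines were cultured in 96-well plates, exposed to a single compound concentration, and assessed for percent growth 48 hours later.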

Tests used:
Assay in all cases: NCI-60 one-dose screen, 48 h (100 = growth as untreated, 0 = no growth, -100 = all killed)
Conditions in all cases: 10 µM unless noted; active = growth percent below 10; inactive = the rest
HCT-15 colon = tested on: HCT-15 colon
HT29 colon = tested on: HT29 colon
SNB-75 CNS = tested on: SNB-75 CNS
SNB-19 CNS = tested on: SNB-19 CNS
U251 CNS = tested on: U251 CNS
PC-3 prostate = tested on: PC-3 prostate
SK-MEL-5 melanoma = tested on: SK-MEL-5 melanoma
UACC-62 melanoma = tested on: UACC-62 melanoma
LOX IMVI melanoma = tested on: LOX IMVI melanoma
SK-MEL-28 melanoma = tested on: SK-MEL-28 melanoma

Measured: growth

COC(=O)c1nc(N)nc(C(=O)OC)c1C(=O)c1cccc2ccccc12
inactive: HCT-15 colon 102% | HT29 colon 104% | SNB-75 CNS 104% | SNB-19 CNS 103% | U251 CNS 108% | PC-3 prostate 97% | SK-MEL-5 melanoma 98.9% | UACC-62 melanoma 97.2% | LOX IMVI melanoma 95.3% | SK-MEL-28 melanoma 106%

COc1ccc(CCn2cnn3c(=O)c4ccccc4nc3c2=O)cc1OC
inactive: HCT-15 colon 104% and 109% | HT29 colon 106% and 104% | SNB-75 CNS 103% and 135% | SNB-19 CNS 104% and 96.6% | U251 CNS 101% and 104% | PC-3 prostate 102% and 98.7% | SK-MEL-5 melanoma 101% and 97% | UACC-62 melanoma 111% and 102% | LOX IMVI melanoma 98% | SK-MEL-28 melanoma 109% and 125%

COc1ccc(S(=O)(=O)c2ccc(F)cc2)cc1
inactive: HCT-15 colon 95.6% | HT29 colon 106% | SNB-75 CNS 101% | SNB-19 CNS 93.1% | U251 CNS 101% | PC-3 prostate 94.1% | SK-MEL-5 melanoma 106% | UACC-62 melanoma 93.9% | LOX IMVI melanoma 81.5% | SK-MEL-28 melanoma 104%

CCN(CC)CCO/N=C1\CC(c2ccc(OC)c(OC)c2)Oc2ccccc21 (centres undefined)
inactive: HCT-15 colon 88.6% | HT29 colon 74.8% | SNB-75 CNS 68% | SNB-19 CNS 98.5% | U251 CNS 93.6% | PC-3 prostate 83% | SK-MEL-5 melanoma 93.4% | UACC-62 melanoma 107% | LOX IMVI melanoma 89.6% | SK-MEL-28 melanoma 107%

CCCCOC1NC(=O)NC(=O)C1(F)C(=O)OCC (centres undefined)
inactive: HCT-15 colon 70% and 48.2% | HT29 colon 74.1% and 52.3% | SNB-75 CNS 78% and 81.8% | SNB-19 CNS 101% and 82.6% | U251 CNS 91.6% | SK-MEL-5 melanoma 81% and 66.9% | UACC-62 melanoma 72% and 52.8% | LOX IMVI melanoma 73.5% and 52.5% | SK-MEL-28 melanoma 83.4% and 70.7%

S=c1nn[nH]n1C1CCCCC1
inactive: HCT-15 colon 115% | HT29 colon 116% | SNB-75 CNS 95.2% | SNB-19 CNS 111% | U251 CNS 102% | PC-3 prostate 101% | SK-MEL-5 melanoma 105% | UACC-62 melanoma 113% | LOX IMVI melanoma 111% | SK-MEL-28 melanoma 117%

CCC(=O)Oc1ccc(OCc2ccccc2)cc1
inactive: HCT-15 colon 103% and 97% | HT29 colon 98.7% and 91.2% | SNB-75 CNS 98.2% and 105% | SNB-19 CNS 97.7% and 96.5% | U251 CNS 87.7% and 80.8% | PC-3 prostate 77.6% and 58.7% | SK-MEL-5 melanoma 84.1% and 73.6% | UACC-62 melanoma 81.8% and 79.9% | LOX IMVI melanoma 88.8% and 84.7% | SK-MEL-28 melanoma 122% and 111%

NNc1ncnc2cccc(Cl)c12
inactive: HCT-15 colon 97.8% | HT29 colon 95% | SNB-75 CNS 101% | SNB-19 CNS 103% | U251 CNS 95.4% | PC-3 prostate 93.3% | SK-MEL-5 melanoma 91% | UACC-62 melanoma 92% | LOX IMVI melanoma 94.6% | SK-MEL-28 melanoma 103%

Nc1c(Cl)cc2c(c1Br)C(=O)c1ccccc1C2=O
inactive: HCT-15 colon 88.9% | HT29 colon 100% | SNB-75 CNS 94.2% | SNB-19 CNS 88.8% | U251 CNS 95.8% | PC-3 prostate 97.7% | SK-MEL-5 melanoma 89.4% | UACC-62 melanoma 77% | LOX IMVI melanoma 94.2% | SK-MEL-28 melanoma 113%

CCOC(=O)c1ccncc1
inactive: HCT-15 colon 108% | HT29 colon 104% | SNB-75 CNS 108% | SNB-19 CNS 111% | U251 CNS 104% | PC-3 prostate 97.5% | SK-MEL-5 melanoma 95.8% | UACC-62 melanoma 101% | LOX IMVI melanoma 99% | SK-MEL-28 melanoma 110%

O=[N+]([O-])c1ccc(N/N=C/C2CCCCCC2)c([N+](=O)[O-])c1
inactive: HCT-15 colon 89.1% | HT29 colon 100% | SNB-75 CNS 117% | SNB-19 CNS 102% | U251 CNS 96.8% | PC-3 prostate 79.7% | SK-MEL-5 melanoma 96.9% | UACC-62 melanoma 81% | LOX IMVI melanoma 89.2% | SK-MEL-28 melanoma 99.7%

N#Cc1ccc(/C=C/C(=O)c2ccccc2)cc1
inactive: HCT-15 colon 49.6% and 82.3% | HT29 colon 12% and 70.5% | SNB-75 CNS 87.3% | SNB-19 CNS 89.9% | U251 CNS 33.2% and 62.5% | PC-3 prostate 52.2% | SK-MEL-5 melanoma 90.9% and 102% | UACC-62 melanoma 91.3% and 89.9% | LOX IMVI melanoma 28% and 82% | SK-MEL-28 melanoma 124% and 93.1%

CC(C)=NOC(C)C(=O)O (centres undefined)
inactive: HCT-15 colon 102% | HT29 colon 110% | SNB-75 CNS 97.9% | SNB-19 CNS 108% | U251 CNS 104% | PC-3 prostate 92.9% | SK-MEL-5 melanoma 107% | UACC-62 melanoma 89.4% | LOX IMVI melanoma 97.4% | SK-MEL-28 melanoma 113%

Cc1cnc(N)s1
inactive: HCT-15 colon 105% | HT29 colon 100% | SNB-75 CNS 71.5% | SNB-19 CNS 91.4% | U251 CNS 95.5% | PC-3 prostate 88.9% | SK-MEL-5 melanoma 97.5% | UACC-62 melanoma 90.7% | LOX IMVI melanoma 98.6% | SK-MEL-28 melanoma 99.1%

Cc1nc2c(=O)[nH]c(=S)[nH]c2[nH]c1=O
inactive: HCT-15 colon 105% and 104% | HT29 colon 104% and 105% | SNB-75 CNS 97.4% and 84.1% | SNB-19 CNS 104% and 102% | U251 CNS 113% and 104% | PC-3 prostate 105% and 96.7% | SK-MEL-5 melanoma 111% | UACC-62 melanoma 104% and 100% | LOX IMVI melanoma 96% | SK-MEL-28 melanoma 111% and 112%

O=C(O)C(Cc1ccc(OS(=O)(=O)Cc2ccccc2)cc1)NS(=O)(=O)Cc1ccccc1 (centres undefined)
inactive: HCT-15 colon 99.5% and 108% | HT29 colon 101% and 119% | SNB-75 CNS 85.7% and 94.9% | SNB-19 CNS 96.6% and 105% | U251 CNS 104% | PC-3 prostate 123% and 101% | SK-MEL-5 melanoma 97.5% and 108% | UACC-62 melanoma 108% and 97.9% | LOX IMVI melanoma 98% | SK-MEL-28 melanoma 108% and 116%

COc1ccc(CCN=Cc2ccc(Cl)cc2)cc1OC
inactive: HCT-15 colon 106% | HT29 colon 107% | SNB-75 CNS 127% | SNB-19 CNS 101% | U251 CNS 105% | PC-3 prostate 116% | SK-MEL-5 melanoma 107% | UACC-62 melanoma 107% | LOX IMVI melanoma 95.8% | SK-MEL-28 melanoma 121%

CCCCCc1cc[n+](CC(=O)c2ccccc2)cc1
inactive: HCT-15 colon 99.4% and 103% | HT29 colon 99.7% and 105% | SNB-75 CNS 92.6% | SNB-19 CNS 93.4% and 107% | U251 CNS 103% and 105% | PC-3 prostate 85.6% and 91.1% | SK-MEL-5 melanoma 96% and 89.5% | UACC-62 melanoma 98.7% and 101% | LOX IMVI melanoma 93.8% and 98.6% | SK-MEL-28 melanoma 128% and 109%

Nc1ccccc1SC(CC(=O)c1ccccc1)c1cccc([N+](=O)[O-])c1 (centres undefined)
inactive: HCT-15 colon 66.3% and 49.4% | HT29 colon 11.5% and 30.2% | SNB-75 CNS 74.9% and 78.1% | SNB-19 CNS 89.8% | U251 CNS 57.5% and 61.1% | PC-3 prostate 75% and 71.6% | SK-MEL-5 melanoma 96.3% | UACC-62 melanoma 85.5% and 94% | LOX IMVI melanoma 33.5% and 10.9% | SK-MEL-28 melanoma 96% and 102%
